Source: PubChem BioAssay
Shown are actives, neighbours in structure and some others; about 5.1% of the full set was active somewhere.
PNC assembly inh: inhibitors of perinucleolar compartment assembly. PC3M PTB-GFP, PNC prevalence imaging, 16 h; stronger effect = lower value. activity change (PNC), negative = inhibition, % at 10 µM. 3.1% of 140,000 active;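 active means readout at or below -70, meaning at least 70% loss of cells showing the perinucleolar compartment, a nuclear body marking cancer cells; inconclusive means readout between -30 and a set limit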
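Compounds are pinned in duplicate onto adhered PC3M cells stably expressing GFP-tagged PTB and incubated 16 h at 37 C. Cells are then fixed, nuclei stained with Hoechst, and PNC-positive cells counted.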
Tau fibril FP: blocks human tau fibril formation measured by polarization. P10636. K18 P301L tau heparin fibrillization, Alexa594 FP, 6 h. Potency, µM (doses to about 57.7 µM), usual class: inhibitors. 0.39% of 280,000 active. AID 1468; further: nearly all actives have a fitted effect of over 55% in size
Target sequence (P10636 561-689 P618L limits assumed): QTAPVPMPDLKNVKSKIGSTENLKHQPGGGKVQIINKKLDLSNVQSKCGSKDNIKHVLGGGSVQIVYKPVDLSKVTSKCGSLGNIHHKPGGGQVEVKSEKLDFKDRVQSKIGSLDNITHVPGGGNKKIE
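K18 P301L tau (15 uM unlabeled/0.24 uM Alexa 594-labeled, final) + compound + heparin 20 uM final; 100 mM NaOAc pH 7; 6 hr 37 C; ThT 30 uM final added, 1 hr RT; FP ex 555/em 632 nm.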
Tau ThT inhib: blocks human tau fibril formation measured by thioflavin T; P10636; recombinant tau K18 P301L, heparin-induced fibrillization, ThT fluorescence; Potency, µM (doses to about 57.4 µM), usual class: inhibitors; 2.1% of 270,000 active; further: nearly all actives have a fitted effect of over 55% in size
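Aggregation was driven by heparin (20 uM final) acting on recombinant tau […] bearing P301L in 100 mM sodium acetate pH 7; fibrils were detected with Thioflavin T.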
Tau fluor counter: counter-screen for tau fibril formation inhibitors; tau K18 P301L Alexa594 fluorescence, heparin fibrillization; Potency, µM (highest dose often 57.7 µM); 0.93% of 280,000 active; further: nearly all actives have a fitted effect of over 55% in size
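Human tau K18 P301L (15 uM unlabeled, 0.24 uM Alexa 594-labeled) in 100 mM sodium acetate pH 7 with 20 uM heparin, 6 hr at 37 C. ThT 30 uM added, 1 hr ambient; Alexa 594 FP and total fluorescence read at 555/632 nm.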
NPSR antag: neuropeptide S receptor (human) antagonism, cAMP; Q6W5P4; 1% of 220,000 active; AID 1461; CHO-NPSR cells, cAMP TR-FRET, antagonist mode; Potency, µM (doses to about 38.3 µM), usual class: inhibitors; further: nearly all actives have a fitted effect of over 50% in size
Target sequence (Q6W5P4 whole entry, looked up): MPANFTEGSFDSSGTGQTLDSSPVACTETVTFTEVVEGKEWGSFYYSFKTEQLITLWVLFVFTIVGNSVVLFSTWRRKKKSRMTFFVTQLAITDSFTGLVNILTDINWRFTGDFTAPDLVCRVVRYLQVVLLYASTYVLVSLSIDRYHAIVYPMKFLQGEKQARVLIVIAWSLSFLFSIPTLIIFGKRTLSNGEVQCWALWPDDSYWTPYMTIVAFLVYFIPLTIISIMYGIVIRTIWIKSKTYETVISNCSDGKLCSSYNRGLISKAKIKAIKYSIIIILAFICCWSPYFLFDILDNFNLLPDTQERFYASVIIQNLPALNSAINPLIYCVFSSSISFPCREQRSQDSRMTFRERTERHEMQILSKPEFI
KDM4E inh: JMJD2E (human) inhibition; B2RXH2; JMJD2E catalytic domain, FDH-coupled NADH fluorescence (FDH is formaldehyde dehydrogenase); Potency, µM (titrated, usually from 57.1 µM), most hits filed as inhibitors; 1.6% of 230,000 active; AID 2147; active means well fitted inhibition curve with a large enough effect, not every such curve was filed as active; inconclusive means small, poorly fitted or top-dose-only effect, or another doubt; inactive means no such curve, though single readings can be large or run the other way; further: nearly all actives have a fitted effect of over 50% in size
Hits are given with their value; – = inactive; ? = inconclusive; · = no result given; [ ] = another dose, or the depositor's remark. Unless noted, the call rests on the fitted dose curve; in most records, active means well fitted curve in the direction sought with a large enough effect; inconclusive means small, poorly fitted or top-dose-only effect, or another doubt; inactive means no such curve, though single readings can be large; an effect the other way counts as inactive or inconclusive.

SMILES	PNC assembly inh	Tau fibril FP	Tau ThT inhib	Tau fluor counter	NPSR antag	KDM4E inh
CCn1c2ccccc2c2cc(NC(=O)c3ccco3)ccc21	–	–	?	25.1µM[quencher]	–	–
Cc1ccc(NS(=O)(=O)c2ccc3[nH]c4c(c3c2)CCCCCC4)cc1C	·	–	–	13µM[quencher]	·	·
Cn1c(SCC(=O)N=Nc2c(O)[nH]c3ccccc23)nc2ccccc21	–	–	–	–	–	–
O=C(NC(=S)N1CCCCC1)C12CC3CC(CC(C3)C1)C2	–	–	–	–	–	–
CC(=O)c1ccc(NC(=S)NCCc2cccc(Cl)c2)cc1	·	25.1µM	–	?	–	–
Cc1cccc(S(=O)(=O)Nc2nc3ccccc3nc2Nc2ccc3c(c2)OCO3)c1	–	–	–	–	–	–
O=C1Nc2ccccc2N(O)N1c1ccc(S(=O)(=O)N2CCCCCC2)cc1	-82	–	–	–	–	–
CCN(CC)C(=O)c1ccc2c(c1[N+](=O)[O-])C(=O)c1ccccc1C2=O	-81.8	–	–	–	–	–
COc1cccc(NC(=O)CSc2nccn2Cc2ccc3c(c2)OCO3)c1	·	–	–	–	·	·
COC(=O)C1=CN(c2ccc(OC)cc2)C=C(C(=O)OC)C1c1ccc(C)c([N+](=O)[O-])c1	–	–	–	–	–	–
CCOc1ccc(-n2c(SCc3nc(-c4ccc(OC)cc4)no3)nnc2-c2ccncc2)cc1	·	–	?	–	·	·
CC(C)c1nc2sc3c(c2c(=O)o1)CCCC3	-94.2	–	–	–	–	–
O=C(/C=C/c1ccc(Cl)cc1Cl)n1cccn1	–	?	7.9µM	–	–	–
CCc1ccccc1N1CSC2=C(C#N)C(c3cc(OC)c(OC)cc3OC)CC(=O)N2C1 (stereo not given)	–	?	28µM	–	–	?
CCCc1cc(C(=O)Nc2c(C)nn(Cc3ccc(Cl)c(Cl)c3)c2C)no1	·	–	–	–	·	·
COc1cc2c(cc1OC)CN(CC(=O)Nc1ccc(C)cc1)CC2	-89.5	–	–	–	?	–
COc1ccc(NC(=O)CN2CCN(Cc3ccccc3Cl)S2(=O)=O)cc1Cl	·	–	–	?	·	·
CN(C)S(=O)(=O)c1ccc(Cl)c(C(=O)Nc2nc3ccccc3[nH]2)c1	·	–	–	–	–	–
O=C(NC(Nc1ncc(S(=O)(=O)c2ccc([N+](=O)[O-])cc2)s1)(C(F)(F)F)C(F)(F)F)c1ccc(Cl)cc1	–	?	?	?	13µM	–
COc1ccc(N(C)S(=O)(=O)c2cccc(C(=O)OC(C(=O)Nc3cc(C)cc(C)c3)c3ccccc3)c2)cc1 (stereo not given)	-102	?	–	–	–	–
Oc1ccc(N=Nc2n[nH]c(-c3ccc(Br)cc3)n2)cc1	–	–	2.2µM	?	–	–
N#C/C(=C\c1cn(Cc2ccc(C#N)cc2)c2ccccc12)C(=O)NCc1cccs1	-116	–	–	–	–	–
O=C1/C(=C\c2ccc(O)c(O)c2)C(c2ccccc2)=NN1c1ccccc1	·	–	?	?	–	14µM
COc1ccccc1C(=O)/C=C/c1ccc(N2CCCCC2)c([N+](=O)[O-])c1	?	–	4µM	?	?	–
O=C(Nc1ccccc1)Nc1ccc(Cl)c([N+](=O)[O-])c1	–	?	?	11.2µM[quencher]	–	–
SMILES	PNC assembly inh	Tau fibril FP	Tau ThT inhib	Tau fluor counter	NPSR antag	KDM4E inh
O=C(Nc1ccc(F)cc1F)Nc1csc2ccccc12	·	–	?	11µM[quencher]	–	–
CC(OC(=O)c1cc2sccc2n1C)C(=O)NCc1cccs1 (stereo not given)	-80.6	–	–	–	?	–
Nc1cc([N+](=O)[O-])ccc1Nc1ccccc1	·	?	16µM	?	–	–
CCN(CC)S(=O)(=O)c1ccc(F)c(C(=O)NCCC(C)C)c1	-100	–	–	–	–	–
CC1(OC(=O)CCc2ccccc2)C(=O)C=C2C=C(c3ccc(C#N)cc3)N(CCN3CCOCC3)C=C2C1=O (stereo not given)	·	?	?	–[11.6 µM]	–	13µM
CC(C)Cn1c2c(c(O)c(C(=O)Nc3ncccc3O)c1=O)CCCC2	-90.9	–	?	–	–	?
CC1CCN(S(=O)(=O)c2ccc3c(c2)oc(=O)n3CC(=O)NC(C)c2ccccc2)CC1 (stereo not given)	·	?	–	–	·	·
O=C(N/N=C/c1ccc(O)c(O)c1)c1cccc(S(=O)(=O)N2CCCCC2)c1	·	–	–	–	–	16µM
COCCN=c1scc(-c2cc(OC)ccc2OC)n1/N=C/c1c[nH]c2ccccc12	–	–	?	7.94µM[quencher]	–	?
Cc1ccc(O)c(N=Nc2ccc(S(=O)(=O)N3CCOCC3)cc2)c1	·	?	–	–	–	–
CC/C(C)=N\Nc1nc(-c2cc3cc(OC)ccc3oc2=O)cs1	·	?	22.4µM	17.8µM[quencher]	–	?
CC(C)CCN1C(=O)N(c2ccccc2)C(=O)C1CC(=O)Nc1ccc(Cl)cc1 (stereo not given)	·	–	–	–	·	·
Cc1ccc(-c2cnc(NCc3c(F)cccc3Cl)n2C)cc1	·	–	–	–	·	·
CCOC(=O)c1c(C)[nH]c(C=Nc2ccc(OC)cc2)c1O	–	–	?	–	?	–
Cc1ccc(C2CC(=O)N3CN(c4ccc(Br)cc4)CSC3=C2C#N)o1 (stereo not given)	–	?	?	–	–	–
CCOc1ccccc1NS(=O)(=O)c1ccc2c(c1)CC(C)N2C(=O)C1CCC1 (stereo not given)	·	–	–	–	·	·
CC(/C=C1\SC(=O)N(CC(=O)Nc2ccc(O)cc2)C1=O)=C\c1ccccc1	–	–	–	–	–	–
COc1ccc(CCC(=O)NCc2ccc3c(c2)CCN3C(=O)c2cccc(C)c2)cc1	·	–	–	–	·	·
COC(=O)N[C@H](C[N+](=O)[O-])c1cccc(C)c1	·	–	–	–	·	–
O=C(O)c1ccc(N2CCCCC2)cc1	–	–	–	–	–	–
O=C(Nc1ncc(Cc2ccc(SC(F)F)cc2)s1)c1ccc(OC(F)F)cc1	-86	–	–	–	–	–
CCOc1ccc(-n2nnc3c(=O)n(C/C=C/c4ccccc4)cnc32)cc1	-88.8	–	–	–	–	–
CCOc1ccc(NC(=S)Nc2ccc(OCC)cc2)cc1	·	–	?	–	–	–
CCn1cc(C(=O)N2CCN(c3ccccc3)CC2)c(=O)c2cc(S(=O)(=O)N3CCCC3)ccc21	·	–	–	–	·	·
CC(=O)N1CCCc2cc(S(=O)(=O)N3CCC(C(=O)NCCC(C)C)CC3)ccc21	·	–	–	–	·	·
